This is one part of a sample in which hits are shown more often than they occur.
mcGAS RapidFire = inhibitors of Mus musculus cyclic GMP-AMP synthase, initial high-throughput assay, cell-free, RapidFire MS | recombinant mouse cGAS, cGAMP by RapidFire MS | inhibition, % at 12.5 µM | actives 0.18% (n = 130,000);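 active = inhibition of cGAS enzyme activity at or above 60%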;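 also: enzyme stimulated by 45 bp dsDNA with ATP and GTP substrates; cGAMP share of summed cGAMP plus half ATP and half GTP signals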
Target sequence (Q8C6L5 whole entry, looked up): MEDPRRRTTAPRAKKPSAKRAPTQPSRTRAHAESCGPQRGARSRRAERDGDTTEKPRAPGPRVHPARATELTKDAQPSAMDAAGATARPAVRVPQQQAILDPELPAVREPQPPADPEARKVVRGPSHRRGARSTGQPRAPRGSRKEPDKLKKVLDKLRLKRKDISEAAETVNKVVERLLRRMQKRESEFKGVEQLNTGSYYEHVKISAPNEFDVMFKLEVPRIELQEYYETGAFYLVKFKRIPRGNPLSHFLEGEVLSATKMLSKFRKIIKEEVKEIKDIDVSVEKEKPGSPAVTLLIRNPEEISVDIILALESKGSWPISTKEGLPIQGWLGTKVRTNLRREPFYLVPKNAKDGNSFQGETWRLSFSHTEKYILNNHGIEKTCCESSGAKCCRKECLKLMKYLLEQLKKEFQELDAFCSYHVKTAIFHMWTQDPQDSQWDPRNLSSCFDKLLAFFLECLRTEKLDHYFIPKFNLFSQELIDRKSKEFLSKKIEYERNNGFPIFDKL
An asterisk follows results filed as active; ! = not active in a repeat.

SMILES	mcGAS RapidFire
COc1cccc2c1C(=O)c1c(O)c3c(c(O)c1C2=O)C[C@@](O)(C(=O)CO)C[C@@H]3O[C@H]1C[C@H](N)[C@H](O)[C@H](C)O1	96*
COC(=O)c1cc(C2CC2)nc2c1c(-c1cccs1)nn2C1CCS(=O)(=O)C1 (centres undefined)	-8
O=C(Cc1csc(-c2ccccn2)n1)Nc1ccccc1SCc1ccccc1	-4
CCCOC(=O)C1=C(C)N(C)C(=O)NC1c1ccc([N+](=O)[O-])cc1 (centres undefined)	2
O=c1c(O[C@@H]2O[C@H](CO)[C@@H](O)[C@H](O)[C@H]2O)c(-c2ccc(O)c(O)c2)oc2cc(O)cc(O)c12	11
Cc1nc(CCN)cc(N2CC3C[C@@H]4CC2C[C@H](C3)C4)n1	9
O=C(CC1Cn2ncc(-c3ccccc3)c2NC1=O)NC1CCCCCC1 (centres undefined)	-2
CCn1c(C)cc(O)c(C(c2ccc(SC)cc2)N2CCCCC2)c1=O (centres undefined)	-8
Cc1ccc(-c2ccnc(NCCSc3cn[nH]n3)n2)c(C)n1	-12
CC(=O)Nc1nc2nc(C)c(C)c(=O)n2[nH]1	-12
N#Cc1c(N)nc2c(c1N)C(Sc1ccccc1)c1ccc(O)cc1O2 (centres undefined)	87*
CCOCc1ccc(C(=O)O)o1	0
Cc1nc(CCN)cc(N2CCC(N3CCCC3)CC2)n1	-12
COc1cc(/C=c2\sc3nc4cc(Br)cnc4n3c2=O)ccc1O	72*
CCc1c(C(=O)O)cnn1-c1cccc(C)c1	-2
O=C(Nc1ccc(-n2nccn2)cc1)N(CCO)Cc1ccsc1	-33
N#CC(=Cc1ccc([N+](=O)[O-])o1)c1nc(C2CC2)cs1	-16
Nc1c(C=C2C=CC(=O)C=C2)c(=O)nc2sc(-c3ccccc3Cl)nn12	50
CC(C(=O)Nc1ccc2c(c1)C(=O)N(CC1CC1)C2=O)n1ccnc1 (centres undefined)	-2
CCOC(=O)c1cnc(N)[nH]1	-7
N#Cc1c(-c2ccco2)[nH]c(=S)[nH]c1=O	13
O=c1cc(CCn2cccn2)nc(-c2ccc(CN3CCC[C@@H]3CO)cc2)[nH]1	89*
O=C1/C(=C\c2cccnc2)CSc2ccc(Br)cc21	6
CC(C)N1CCNC(=O)C1CC(=O)NCCn1ccnc1 (centres undefined)	3
Cc1ccc(C(C)Cc2c(-c3ccccc3)ncn2CCc2cnccn2)o1 (centres undefined)	-15
SMILES	mcGAS RapidFire
CCN1C(=Cc2ccc3cc(C)ccc3[n+]2CC)Sc2ccccc21	11
O=C(c1cccc2ccccc12)c1nc2c(n1O)CCCC2	-5
N#Cc1c(N)oc2c3c(c(O)cc12)C(=O)c1ccccc1C3=O	68*
Cc1ccc(C(C)C)cc1S(=O)(=O)Nc1ccc(F)cc1	8
O=C(NCCCC(=O)N1CCC2(CC1)C(=O)NCN2c1ccccc1)OCc1ccccc1	0
CCn1ccnc1S(=O)(=O)C(C)c1cn(-c2ccccc2)nn1 (centres undefined)	-5
CC(Cn1cncn1)NCc1cccnc1Oc1ccc(F)c(F)c1 (centres undefined)	-3
O=c1c(-c2ccc(O)cc2)coc2cc(O)ccc12	-4
O=C1CNc2c(c(=O)oc3ccccc23)N1	96*
CC(C(=O)Nc1ccc2c(c1)OCO2)n1cc(S(=O)(=O)N2CCCC2)ccc1=O (centres undefined)	-16
CC(C)(C)n1ccc(C(=O)N2C[C@@H](C(=O)O)C[C@@H](C(=O)NC3CC3)C2)c1	-7
CCn1c(C2CCCN(C(=O)c3cccnc3NC)C2)nn(C)c1=O (centres undefined)	-7
COc1ccc(NC2CCCN(C(=O)c3cc(=O)c4ccccc4[nH]3)C2)cc1 (centres undefined)	-27
Clc1ccc(Oc2ccnc3cc(Cl)ccc23)cc1	-4
COc1cc(C=C2C(=O)N(C)C(=O)N(C)C2=O)ccc1O	30
C=C(Br)CNC(=O)N1CCCN(C(=O)c2ccccc2Cl)CC1	-4
CN(C)C(=O)Cc1ccccc1NC(=O)NCCCn1ccnc1	94*
COc1cccc(N2CCN(S(=O)(=O)c3ccc(Cl)cc3C(F)(F)F)CC2)c1	4
Cc1cc(OCc2ccccc2)c2c(C)c(CC(=O)O)c(=O)oc2c1	-4
COc1cc(C)c2c(c1C=O)Oc1c(c(C)c(O)c3c1C(O)OC3=O)OC2=O (centres undefined)	34
O=C(C1CCC1)N1CCCC(N2CCN(c3ccccc3F)CC2)C1 (centres undefined)	-8
CCc1cc(=O)[nH]c2n[nH]c(=S)n12	9
O=C(CC1CCCCN1S(=O)(=O)c1ccccc1)Nc1ncccn1 (centres undefined)	18
CC(=O)N1CCC(N2CCN(c3ccncc3F)CC2)CC1	62*
O=C1CC(Cn2c(=O)oc3ccccc32)c2cnn(-c3ccccc3)c2N1 (centres undefined)	-9
CC(C)c1cc(-c2nn3c(C4COc5ccccc5O4)nnc3s2)n[nH]1 (centres undefined)	70*
COc1ccc2cc(CN3CCCN(c4ccncc4)CC3)c(=O)[nH]c2c1	60*
N#Cc1ccccc1NC(=O)CN1CCC(OCc2ccccc2)CC1	0
CN(Cc1ccc(Cl)c(Cl)c1)C(=O)c1csc(-c2cccs2)n1	9
